Our source for the growth values is PubChem BioAssay (NCI).

About 83,000 compounds went through this panel and 20% of them were active in at least one assay; those are over-represented in the sample as a whole.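 96-well plates, one dose, 48 hours. Percent growth reported; active if below 10.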 A number with no mark means an inactive call. Active and inactive are the calls of the source.

Some test systems named below: SR leukemia; RPMI-8226 leukemia; OVCAR-8 ovarian; OVCAR-5 ovarian; OVCAR-4 ovarian; SK-OV-3 ovarian; IGROV1 ovarian; OVCAR-3 ovarian; HS 578T breast; NCI/ADR-RES ovarian; T-47D breast; BT-549 breast; MDA-MB-435 melanoma; SW-620 colon; MCF7 breast; HCT-116 colon; HCC-2998 colon; KM12 colon.
Common to all, as to test: NCI-60 one-dose screen, 48 h (100 = growth as untreated, 0 = no growth, -100 = all killed)
Holding throughout (settings): 10 µM unless noted

With `CN(C)CCNc1nc2c3cc(Cl)ccc3nn2c2ccccc12`, the growth was 16.9% with SR leukemia; 50.8% in the assay with RPMI-8226 leukemia; 36.1% in the assay on OVCAR-8 ovarian; 65.7% with OVCAR-5 ovarian; 55.6% with OVCAR-4 ovarian; 57.4% in the assay on SK-OV-3 ovarian. Further, the growth with IGROV1 ovarian was 39.2%; in the assay on OVCAR-3 ovarian, 57.8%; in the assay with HS 578T breast, 68.8%; in the assay on NCI/ADR-RES ovarian, 36.5%; in the assay with T-47D breast it was 86.6%; with BT-549 breast, 73%. For the same compound, the growth is 65.3% with MDA-MB-435 melanoma; 23.7% in the assay on SW-620 colon; 35.3% in the assay on MCF7 breast; 22.9% in the assay on HCT-116 colon; 56.3% in the assay with HCC-2998 colon; 39.5% with KM12 colon.
Take `CCOC(=O)c1cc(C(=O)c2cc(OC)c(OC)c(OC)c2)n2ccc(-c3ccncc3)cc12`: the growth is 69.4% in the assay with SR leukemia; 56.9% in the assay with RPMI-8226 leukemia; 90.5% with OVCAR-8 ovarian; 113% with OVCAR-5 ovarian; 96.3% in the assay on OVCAR-4 ovarian; 87% in the assay with SK-OV-3 ovarian. Besides, the growth with IGROV1 ovarian is 111%; with OVCAR-3 ovarian, 109%; in the assay on HS 578T breast it was 86.8%; with NCI/ADR-RES ovarian it was 99.2%; in the assay on T-47D breast it was 84.1%; in the assay on BT-549 breast, 90.6%. Further, the growth is 106% in the assay on MDA-MB-435 melanoma; 105% in the assay on SW-620 colon; 107% with MCF7 breast; 76.3% with HCT-116 colon; 115% in the assay on HCC-2998 colon; 100% with KM12 colon.
For the compound `COc1cc(CNC(=O)/C=C/C=C/c2ccc3c(c2)OCO3)ccc1OCc1cn(-c2ccc(C)c(C)c2)nn1`, the growth with SR leukemia was 81.5%; in the assay with RPMI-8226 leukemia, 86.3%; in the assay on OVCAR-8 ovarian it was 71.3%; in the assay with OVCAR-5 ovarian it was 104%; in the assay with OVCAR-4 ovarian, 46.7%; with SK-OV-3 ovarian, 86.5%. Also, the growth is 76.1% with IGROV1 ovarian; 82.8% in the assay on OVCAR-3 ovarian; 91.4% in the assay with HS 578T breast; 80.5% in the assay on NCI/ADR-RES ovarian; 80.5% with T-47D breast; 88.3% in the assay with BT-549 breast. For the same compound, the growth was 76.9% in the assay with MDA-MB-435 melanoma; 92.1% with SW-620 colon; 81.9% in the assay on MCF7 breast; 75.2% with HCT-116 colon; 98% with HCC-2998 colon; 84% in the assay with KM12 colon.
On to `Brc1ccc2[nH]cc(-c3nonc3-c3c[nH]c4ccccc34)c2c1`, for which the growth is 28.1% in the assay with SR leukemia; 48.7% in the assay with RPMI-8226 leukemia; 47% in the assay with OVCAR-8 ovarian; 48.9% in the assay with OVCAR-5 ovarian; 46.1% with OVCAR-4 ovarian; 60.5% in the assay on SK-OV-3 ovarian. The growth was 43.6% in the assay with IGROV1 ovarian; 45.4% in the assay on OVCAR-3 ovarian; 52.8% in the assay on HS 578T breast; 42.6% with NCI/ADR-RES ovarian; 5.65% (active) in the assay with T-47D breast; 73.9% with BT-549 breast. Further, the growth in the assay with MDA-MB-435 melanoma is 47.1%; in the assay on SW-620 colon, 60.4%; in the assay on MCF7 breast it was 29.3%; in the assay with HCT-116 colon, 36.9%; in the assay with HCC-2998 colon, 21.5%; in the assay on KM12 colon, 16%.
Regarding `CCCCC[C@@H]1Cc2cc(O)c(C(=O)O)c3c2[C@H](C[C@]2(OC[C@@H](CC(=O)[C@@](C)(CC)C(=O)OC)[C@@H]2C)O3)O1`, the growth in the assay on SR leukemia is 105%; in the assay on RPMI-8226 leukemia, 108%; with OVCAR-8 ovarian, 99.4%; in the assay on OVCAR-5 ovarian it was 111%; in the assay with OVCAR-4 ovarian, 104%; with SK-OV-3 ovarian it was 104%. The growth was 103% in the assay on IGROV1 ovarian; 111% in the assay with OVCAR-3 ovarian; 99.8% in the assay on HS 578T breast; 113% in the assay with NCI/ADR-RES ovarian; 98.5% in the assay with T-47D breast; 121% with BT-549 breast. Moreover, the growth was 117% in the assay with MDA-MB-435 melanoma; 111% in the assay on SW-620 colon; 99.3% in the assay on MCF7 breast; 111% with HCT-116 colon; 133% in the assay with HCC-2998 colon; 105% with KM12 colon.
Take `O=C(O)[C@@H]1c2ccccc2-c2ccccc2[C@H]1C(=O)O`: the growth in the assay on SR leukemia was 116%; in the assay on RPMI-8226 leukemia, 100%; in the assay with OVCAR-8 ovarian it was 78.4%; with OVCAR-5 ovarian, 83.2%; in the assay with OVCAR-4 ovarian it was 98%; in the assay on SK-OV-3 ovarian it was 103%. The growth in the assay on IGROV1 ovarian is 80.7%; in the assay on OVCAR-3 ovarian, 104%; in the assay on HS 578T breast it was 94.3%; in the assay with NCI/ADR-RES ovarian it was 95.4%; with T-47D breast it was 102%; with BT-549 breast, 114%. Besides, the growth in the assay with MDA-MB-435 melanoma was 100%; in the assay with SW-620 colon, 101%; in the assay with MCF7 breast, 94.6%; with HCT-116 colon, 92.6%; in the assay on HCC-2998 colon, 100%; in the assay on KM12 colon it was 105%.
With `COc1ccc(-c2nc3c(c(-c4ccccc4)nn3-c3ccccc3)c(-c3ccc(N4CCN(C)CC4)cc3)c2C#N)cc1`, the growth in the assay with SR leukemia is 63.3%; in the assay on RPMI-8226 leukemia, 87.4%; in the assay on OVCAR-8 ovarian, 93.7%; with OVCAR-5 ovarian, 104%; in the assay on OVCAR-4 ovarian it was 107%; in the assay on SK-OV-3 ovarian, 109%. Besides, the growth with IGROV1 ovarian is 93.8%; with OVCAR-3 ovarian, 103%; in the assay with HS 578T breast it was 100%; in the assay on NCI/ADR-RES ovarian, 93%; in the assay on T-47D breast, 96.2%; in the assay with BT-549 breast, 90.6%. In addition, the growth in the assay with MDA-MB-435 melanoma is 93.9%; in the assay with SW-620 colon, 85.6%; with MCF7 breast, 81%; in the assay on HCT-116 colon, 81.4%; with HCC-2998 colon, 106%; in the assay on KM12 colon it was 95.6%.
As to `C=C1CC[C@@H]2[C@](C)(COC(C)=O)[C@H](OC(C)=O)CC[C@@]2(C)[C@@H]1CC(Sc1ccccc1)C1=CCOC1=O` (some centres undefined), the growth in the assay on SR leukemia was 2.9% (active); in the assay with RPMI-8226 leukemia, -4.72% (active); with OVCAR-8 ovarian it was 11.9%; in the assay with OVCAR-5 ovarian, 39.8%; in the assay on OVCAR-4 ovarian, 100%; with SK-OV-3 ovarian, 57.7%. The growth is 25.2% in the assay on IGROV1 ovarian; -84.2% (active) with OVCAR-3 ovarian; 54.2% in the assay on HS 578T breast; 10.1% with NCI/ADR-RES ovarian; 7.94% (active) with T-47D breast; -22.6% (active) in the assay with BT-549 breast. For the same compound, the growth in the assay on MDA-MB-435 melanoma is 101%; with SW-620 colon, 0.833% (active); with MCF7 breast it was 2.14% (active); with HCT-116 colon it was -34.6% (active); with HCC-2998 colon it was 44.7%; with KM12 colon, 18.6%.
